The text below walks through data of PubChem BioAssay.

A short description of assay [1]: polyglutamine-triggered caspase-3 activation inhibitors, cell-based (AID 1583). Particulars: polyglutamine-induced caspase-3 activation, cell assay; stronger effect = higher value;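 tested at 10 µM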.
Assay [2] is described as follows: suppressors of polyQ aggregation in yeast, 75Q-TubU reporter (AID 1593). The following applies: Yeast 75Q polyglutamine aggregation reporter.
Assay [3] is described as follows: rescue of polyQ-huntingtin neuronal dysfunction in worms, whole organism, C. elegans mechanosensory neurons, N-terminal huntingtin (AID 1599). Particulars: touch response, stronger effect = higher value.
Assay [4] is described as follows: inhibitors of mitochondrial cytochrome c release, biochemical, purified mitochondria (AID 1603).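 Also: mouse liver mitochondria challenged with calcium chloride; signal normalized to the plate average as 100%.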 Particulars: stronger effect = lower value.
Assay [5] can be described thus: inhibitors of polyQ protein aggregation (AID 1604). The following applies: polyglutamine-induced protein aggregation inhibition assay; stronger effect = higher value; tested at 2.5 µM.
The nature of assay [6]: enhancers of glutamate uptake in motor neurons, MN-1 cell line (AID 1612).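 Also: tested at 1 µM final; 0% = mean of DMSO vehicle wells on each plate; positive means more glutamate uptake than control and negative means less.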 Particulars: MN-1 motor neuron cells, stronger effect = higher value.
Assay [7] is described as follows: reducers of polyQ inclusions in PC12 cells, cell-based, NGF-treated PC12, GFPQ80 (AID 1614).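 Also: lower means fewer inclusions and 0 means no inclusions at all.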 Particulars: PC12 NGF-treated GFP-polyQ80 inclusion reduction.
Assay [8] in a line: suppressors of polyglutamine aggregation in yeast, 75Q-TubH (AID 1616). Particulars: S. cerevisiae 75Q-TubH polyglutamine aggregation suppression; stronger effect = higher value.
In assay [9] the target is 6-phosphogluconate dehydrogenase, decarboxylating (Homo sapiens) (UniProt P52209). Put plainly: 6PGD enzyme inhibitors, primary screen, biochemical, human, recombinant enzyme, NADPH absorbance (AID 1159550). Particulars: recombinant 6PGD, NADPH absorbance 341 nm; at 10 µM; stronger effect = higher value.
Assay [10] in a line: liver-stage malaria parasite growth inhibition, primary screen, cell-based, HepG2, luciferase luminescence, HepG2 viability (AID 624349; in the data active = parasite load remaining mostly below about 12%, no sharp cut-off; inactive = mostly above about 10%;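 also: 100% = mean of DMSO negative control wells on the same plate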). The following applies: P. berghei liver stage in HepG2, luciferase luminescence, concentration not given here; parasite load remaining: stronger effect = lower value; viability: measured here: HepG2 viability without parasites.
Assay [11] has as its target Mitogen-activated protein kinase 7 (Homo sapiens) (UniProt Q13164). The assay can be described thus: ERK5 transactivation activators in reporter cells, primary screen, cell-based, HTS (AID 1508626;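 active = luciferase signal above three times the same-plate solvent-only control wells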;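 also: luciferase driven by Gal4-ERK5 fusion binding five Gal4 sites before minimal TATA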). Particulars: HeLa Gal4-ERK5 transactivation, 18 h, at 5 µM, stronger effect = higher value.
The target of assay [12] is Calcium-dependent protein kinase 1 (Plasmodium falciparum (isolate 3D7)) (UniProt P62344). Put plainly: PfCDPK1 kinase inhibitors, biochemical, TCAMS library (AID 1159585; cut-off not given, nearly all actives have IC50 up to about 0.98 µM;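 also: inhibitors leave more ATP so luminescence rises with inhibition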). Particulars: recombinant PfCDPK1, Kinase-Glo ATP depletion luminescence. (Kinase-Glo reads ATP consumption through a luciferase reaction.)
The target of assay [13] is Plasmodium falciparum protein kinase 6 (PK6, PF3D7_1337100) (UniProt Q8IDW1). Put plainly: PfPK6 kinase inhibitors, biochemical, TCAMS library (AID 1159586; call rule not given here). The following applies: recombinant PfPK6, Kinase-Glo ATP depletion luminescence.
In assay [14] the target is Protein kinase 7 (PK7), Plasmodium falciparum 3D7 (PF3D7_0213400) (UniProt Q7YTF7). The assay can be described thus: inhibition of Plasmodium PK7 catalytic activity – biochemical, TCAMS antimalarial set, Kinase-Glo luminescence (AID 1159587; call rule not given here). Particulars: recombinant PfPK7, Kinase-Glo ATP depletion luminescence.
Assay [15] has as its target Calcium-dependent protein kinase 4 (Plasmodium falciparum (isolate 3D7)) (UniProt Q8IBS5). The assay can be described thus: PfCDPK4 kinase inhibitors, biochemical, TCAMS library (AID 1159588; cut-off not given, nearly all actives have IC50 up to about 0.91 µM). Particulars: recombinant PfCDPK4, Kinase-Glo ATP depletion luminescence.

The structures appear in SMILES notation. For some of these results: Results with a measured potency or affinity are listed apart. Calls of active or inactive are those of the source.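 The calls were made as follows, unless noted: active = at least 20% inhibition of 6-phosphogluconate dehydrogenase activity; inactive = the rest.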

Chain of 6-phosphogluconate dehydrogenase, decarboxylating (Homo sapiens) (P52209 whole entry, looked up): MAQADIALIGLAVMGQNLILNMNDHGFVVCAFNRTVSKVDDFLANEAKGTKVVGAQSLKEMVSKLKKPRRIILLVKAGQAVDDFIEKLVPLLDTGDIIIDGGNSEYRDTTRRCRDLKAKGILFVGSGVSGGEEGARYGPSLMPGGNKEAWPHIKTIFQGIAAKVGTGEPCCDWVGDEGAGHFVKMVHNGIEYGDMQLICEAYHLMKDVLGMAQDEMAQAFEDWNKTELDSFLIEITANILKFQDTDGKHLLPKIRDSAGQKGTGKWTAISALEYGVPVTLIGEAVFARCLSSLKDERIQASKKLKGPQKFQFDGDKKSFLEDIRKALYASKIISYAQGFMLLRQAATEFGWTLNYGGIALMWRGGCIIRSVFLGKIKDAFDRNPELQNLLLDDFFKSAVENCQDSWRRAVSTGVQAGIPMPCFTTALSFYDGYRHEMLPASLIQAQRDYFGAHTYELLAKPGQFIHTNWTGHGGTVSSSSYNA
Chain of Plasmodium falciparum protein kinase 6 (PK6, PF3D7_1337100) (Q8IDW1 1-305): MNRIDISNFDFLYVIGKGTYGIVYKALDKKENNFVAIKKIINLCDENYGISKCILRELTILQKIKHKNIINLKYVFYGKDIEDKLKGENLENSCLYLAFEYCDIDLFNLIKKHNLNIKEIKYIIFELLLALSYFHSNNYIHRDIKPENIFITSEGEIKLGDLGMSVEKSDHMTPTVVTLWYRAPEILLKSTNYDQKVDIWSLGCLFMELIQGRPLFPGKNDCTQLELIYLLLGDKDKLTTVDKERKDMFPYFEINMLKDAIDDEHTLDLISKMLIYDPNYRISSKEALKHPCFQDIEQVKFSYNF
Chain of Mitogen-activated protein kinase 7 (Homo sapiens) (Q13164 whole entry, looked up, the tested form may be a part): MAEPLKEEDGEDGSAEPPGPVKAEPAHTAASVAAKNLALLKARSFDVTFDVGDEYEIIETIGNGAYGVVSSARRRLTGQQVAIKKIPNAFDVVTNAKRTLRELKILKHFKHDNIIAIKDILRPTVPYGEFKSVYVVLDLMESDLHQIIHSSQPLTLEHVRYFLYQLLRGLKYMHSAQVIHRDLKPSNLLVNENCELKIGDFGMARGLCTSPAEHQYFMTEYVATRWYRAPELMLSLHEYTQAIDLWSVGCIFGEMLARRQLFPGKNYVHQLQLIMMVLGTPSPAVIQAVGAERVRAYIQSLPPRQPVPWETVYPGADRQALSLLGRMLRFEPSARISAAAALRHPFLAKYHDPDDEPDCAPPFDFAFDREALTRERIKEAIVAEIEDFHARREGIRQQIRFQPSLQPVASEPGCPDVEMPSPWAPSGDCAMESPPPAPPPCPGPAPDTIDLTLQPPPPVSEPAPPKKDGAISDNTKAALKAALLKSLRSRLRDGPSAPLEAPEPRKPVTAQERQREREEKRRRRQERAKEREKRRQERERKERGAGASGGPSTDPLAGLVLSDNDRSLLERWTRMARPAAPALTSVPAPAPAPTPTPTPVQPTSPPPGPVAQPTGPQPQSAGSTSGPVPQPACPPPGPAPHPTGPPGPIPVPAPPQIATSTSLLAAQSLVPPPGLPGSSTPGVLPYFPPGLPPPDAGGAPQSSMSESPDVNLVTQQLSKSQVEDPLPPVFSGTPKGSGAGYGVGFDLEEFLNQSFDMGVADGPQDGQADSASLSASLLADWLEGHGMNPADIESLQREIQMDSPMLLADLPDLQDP
Chain of Calcium-dependent protein kinase 1 (Plasmodium falciparum (isolate 3D7)) (P62344 whole entry, looked up): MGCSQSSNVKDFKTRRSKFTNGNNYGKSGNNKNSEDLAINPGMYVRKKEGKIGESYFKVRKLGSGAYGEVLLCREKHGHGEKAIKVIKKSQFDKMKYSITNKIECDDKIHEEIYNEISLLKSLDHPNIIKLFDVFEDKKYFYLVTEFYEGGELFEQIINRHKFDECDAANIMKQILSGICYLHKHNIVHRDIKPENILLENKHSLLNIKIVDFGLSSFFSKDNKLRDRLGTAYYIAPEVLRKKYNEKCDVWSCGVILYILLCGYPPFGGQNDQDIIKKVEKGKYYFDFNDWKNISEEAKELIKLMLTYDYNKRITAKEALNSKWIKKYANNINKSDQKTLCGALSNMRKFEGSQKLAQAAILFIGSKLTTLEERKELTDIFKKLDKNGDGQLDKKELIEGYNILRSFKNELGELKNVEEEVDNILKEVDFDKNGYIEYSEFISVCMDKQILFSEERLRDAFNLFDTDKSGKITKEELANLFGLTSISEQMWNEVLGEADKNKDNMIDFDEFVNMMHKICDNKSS
Chain of Calcium-dependent protein kinase 4 (Plasmodium falciparum (isolate 3D7)) (Q8IBS5 whole entry, looked up): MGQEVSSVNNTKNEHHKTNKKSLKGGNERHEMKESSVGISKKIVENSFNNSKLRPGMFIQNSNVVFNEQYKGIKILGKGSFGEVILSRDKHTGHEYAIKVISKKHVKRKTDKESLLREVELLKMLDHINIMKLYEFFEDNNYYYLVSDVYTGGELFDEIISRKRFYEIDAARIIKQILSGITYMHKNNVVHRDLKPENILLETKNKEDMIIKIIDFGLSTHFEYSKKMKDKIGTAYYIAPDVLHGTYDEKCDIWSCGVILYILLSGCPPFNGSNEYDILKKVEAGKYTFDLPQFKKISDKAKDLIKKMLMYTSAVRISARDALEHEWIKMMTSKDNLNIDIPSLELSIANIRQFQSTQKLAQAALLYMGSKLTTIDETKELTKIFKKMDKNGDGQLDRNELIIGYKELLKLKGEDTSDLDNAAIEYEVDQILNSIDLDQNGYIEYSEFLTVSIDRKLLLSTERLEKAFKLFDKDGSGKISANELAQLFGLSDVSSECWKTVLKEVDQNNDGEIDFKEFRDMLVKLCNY
Chain of Protein kinase 7 (PK7), Plasmodium falciparum 3D7 (PF3D7_0213400) (Q7YTF7 1-343): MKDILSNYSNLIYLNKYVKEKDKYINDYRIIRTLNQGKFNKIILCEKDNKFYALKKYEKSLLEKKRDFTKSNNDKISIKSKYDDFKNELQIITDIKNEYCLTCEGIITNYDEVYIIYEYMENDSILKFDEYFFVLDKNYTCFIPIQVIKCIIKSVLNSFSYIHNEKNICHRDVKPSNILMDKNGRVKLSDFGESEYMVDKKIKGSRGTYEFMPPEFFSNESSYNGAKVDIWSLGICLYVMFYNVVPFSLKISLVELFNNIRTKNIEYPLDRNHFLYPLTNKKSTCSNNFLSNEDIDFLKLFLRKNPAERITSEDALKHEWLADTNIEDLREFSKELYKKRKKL

A word on the inhibition: it is the change of the read-out against control, counted positive when it falls. Turning to `N[C@H](C(=O)O)[C@@H]1CC(Cl)=NO1`, the inhibition in assay [1] is -15.5%; in assay [9], 7.5% (inactive). The score in assay [2] worked out at 0.51. The rescue above control in [3] was -2.47. The cytochrome c release ratio in [4] stood at 0.83. Besides, in assay [5], the inhibition of aggregation is 25.5%. The glutamate uptake change in assay [6] was found to be 6.6%. This compound also had an inclusion score in [7] of 1. Further, the aggregation suppression score in assay [8] turned out to be 0.115.

In general, viability refers to a per cent measure of how many cells are alive, often set against a control. As to `CC(=O)N[C@@H](CCC(=O)O)C(=O)O`, in assay [1], the inhibition worked out at 24.8%. In assay [2], the score is 1.29. In assay [3], this compound gave a rescue above control of 9.63. In [4], the cytochrome c release ratio worked out at 1.22. In addition, in [5], the inhibition of aggregation turned out to be 74.1%. For the same compound, the glutamate uptake change in [6] was -6.23%. Besides, the inclusion score in assay [7] worked out at 2. Further, in assay [8], the aggregation suppression score stood at 1.35. Besides, in assay [10], the parasite load remaining was 196% (inactive) and the viability was determined as 71.4%. For the same compound, the inhibition in [9] was 13.8% (inactive).

Take `COC(=O)CCCOc1ccc(Cl)cc1Cl`: the inhibition in assay [9] was -8.02% (inactive). Further, in assay [11], the luciferase signal is 60 AU (inactive).

As for `CC12CCC3c4ccc(OCc5ccccc5)cc4CCC3C1C[C@@H](O)[C@@H]2O` (stereo partly specified), the inhibition in assay [1] was -24.8%; in assay [9], -6.08% (inactive). Besides, the score in assay [2] was -1.62. Also, in assay [3], the rescue above control amounted to 18.3. For the same compound, the cytochrome c release ratio in assay [4] turned out to be 1.14. The compound further displayed an inhibition of aggregation in assay [5] of 88.8%. Further, the glutamate uptake change in assay [6] was -1.58%. The aggregation suppression score in [8] was -0.303.

Turning to `CCOC(=O)c1c(C)cc(OC)cc1O`, the inhibition in [9] is 13.5% (inactive). For the same compound, in assay [11], the luciferase signal is 84 AU (inactive).

As to `COC(=O)[C@H]1[C@H]2C[C@H]3c4[nH]c5cc(OC)ccc5c4CCN3C[C@H]2C[C@@H](OC(=O)c2cc(OC)c(OC)c(OC)c2)[C@@H]1OC`, the inhibition in assay [1] was -6.47%; in assay [9], 0.174% (inactive). Besides, the score in assay [2] is 1.04. Further, in assay [3], the rescue above control is -3.75. Further, the cytochrome c release ratio in [4] was determined as 1.13. The same compound had an inhibition of aggregation in assay [5] of 26.7%. The glutamate uptake change in assay [6] was determined as 8.81%. In addition, the inclusion score in [7] was found to be 2.5. Also, the aggregation suppression score in assay [8] was 0.976. Moreover, the luciferase signal in assay [11] was 92 AU (inactive).

For the compound `CSCCC(N)C(=O)NC(CC(C)C)C(=O)NC(Cc1ccccc1)C(=O)O` (stereo unspecified), the inhibition was 18.9% in assay [1] and 9.25% (inactive) in assay [9]. Besides, the score in assay [2] was found to be 1.68. The rescue above control in assay [3] worked out at 2.33. Also, the cytochrome c release ratio in assay [4] was 0.77. Also, in [5], the inhibition of aggregation came to 67.8%. The glutamate uptake change in assay [6] turned out to be 4.95%. Also, the inclusion score in assay [7] came out at 2. Moreover, in assay [8], the aggregation suppression score came to 1.32.

`COc1cc(OC)c2c(c1Cl)O[C@@]1(C(=O)CC(=O)C[C@H]1C)C2=O`: the inhibition in [9] was 4.62% (inactive). Further, in assay [11], the luciferase signal is 48 AU (inactive).

For the compound `CC(N)C(=O)NC(Cc1ccccc1)C(=O)O` (stereo unspecified), the inhibition in [1] was 17.1%; in [9], 16.4% (inactive). The compound further had a score in assay [2] of 1.2. In assay [3], the rescue above control amounted to 1.23. Also, the cytochrome c release ratio in assay [4] was 1.13. For the same compound, in [5], the inhibition of aggregation is 77.8%. The glutamate uptake change in [6] worked out at 2.41%. This compound also yielded an inclusion score in assay [7] of 2. Besides, the aggregation suppression score in assay [8] turned out to be 1.4.

For `C[C@@H]1CC[C@@]2(OC1)O[C@H]1C[C@H]3[C@@H]4CC[C@H]5C[C@@H](O)CC[C@]5(C)[C@H]4CC[C@]3(C)[C@H]1[C@@H]2C`, the inhibition in assay [9] was -2.45% (inactive). For the same compound, in assay [11], the luciferase signal is 36 AU (inactive).

Turning to `CCCCCC(C)C(C)c1cc(O)c2c(c1)OC(C)(C)C/C2=C\c1ccncc1` (stereo unspecified), the result in assay [12], in [13], in [14] and in [15] was inactive.

As to `CCC[C@@H]([C@H](CC(C)C)C(=O)N[C@@H](CCCCNC(=O)OCc1ccccc1)C(=O)Nc1ncccn1)N(O)C=O`, the result in assay [12], in [13], in assay [14] and in [15] was inactive.

Turning to `O=C(N/N=C/c1nc2ccccc2[nH]1)c1cccc([N+](=O)[O-])c1`, the outcome in assay [12], in assay [13], in [14] and in assay [15] was inactive.
